From PubChem BioAssay (NCATS)
Inconclusive results are not listed. The source made the active and inactive calls. Calls follow the shape of the dose curve; as a rule, active = well fitted inhibition curve with a large enough effect in the repeat runs; inconclusive = weak or mixed curves; inactive = no such curve, though single readings can be large or run the other way.

Biological target: Cytochrome P450 2C9 (Homo sapiens) (UniProt P11712)
Assay: Cytochrome P450 family 2 subfamily C member 9 (CYP2C9) small molecule antagonists: luciferase biochemical (cell-free) qHTS assay (AID 1645842); also: nearly all actives have a fitted effect of over 55% in size
Details: P450-Glo CYP2C9 enzyme assay, luciferin luminescence; series mostly up to 57.4 µM; activity change, negative = inhibition: at the top concentration
Protocol: National Center for Advancing Translational Sciences [NCATS] Assay Overview: Cytochrome P450 (CYP) enzymes are membrane-bound hemeproteins that play a key role in metabolism of drugs and xenobiotics. Assaying the effect of chemicals on CYP isozymes is useful to minimize the adverse drug reactions and toxicities in drug development process. Chemical compounds were tested for their effect on CYP enzyme activities by using P450-Glo (TM) screening systems (Promega Corporation, Madison, WI). These systems provide a luminescent method containing proluciferin substrates and are converted to luciferin products by CYP isozymes. The luciferin products formed are detected with a luciferin detection reagent, and the amount of light produced is proportional to CYP activity. P450-Glo (TM) CYP2C9 screening system (Catalog. No. V9790) was used to detect the compounds that interfere in CYP2C9 activity.
Assay Protocol Summary: Two ul of enzyme-substrate mix supplemented with 0.4% Bovine Serum Albumin was dispensed into medium binding white/solid 1536-well plates (Greiner Bio-One North America Inc., Monroe, NC) using a Flying Reagent Dispenser (FRD, Aurora Discovery, San Diego, CA). […] The assay plates were incubated at room temperature for 10 min. Then 2 ul of NADPH regeneration solution was added to each well of the assay plates using an FRD and incubated at 37C for 1 h. The reaction was stopped by adding 4 ul of detection reagent using an FRD and after 20 min incubation at room temperature, the luminescence signal was measured using a ViewLux plate reader (Perkin Elmer, Shelton, CT). Data were expressed as relative luminescence units.
% is scaled to controls: 0 for no effect and ±100 for the full control effect; potency is read from the fitted curve at half-maximal effect.

Sequence of Cytochrome P450 2C9 (Homo sapiens) (P11712 whole entry, looked up): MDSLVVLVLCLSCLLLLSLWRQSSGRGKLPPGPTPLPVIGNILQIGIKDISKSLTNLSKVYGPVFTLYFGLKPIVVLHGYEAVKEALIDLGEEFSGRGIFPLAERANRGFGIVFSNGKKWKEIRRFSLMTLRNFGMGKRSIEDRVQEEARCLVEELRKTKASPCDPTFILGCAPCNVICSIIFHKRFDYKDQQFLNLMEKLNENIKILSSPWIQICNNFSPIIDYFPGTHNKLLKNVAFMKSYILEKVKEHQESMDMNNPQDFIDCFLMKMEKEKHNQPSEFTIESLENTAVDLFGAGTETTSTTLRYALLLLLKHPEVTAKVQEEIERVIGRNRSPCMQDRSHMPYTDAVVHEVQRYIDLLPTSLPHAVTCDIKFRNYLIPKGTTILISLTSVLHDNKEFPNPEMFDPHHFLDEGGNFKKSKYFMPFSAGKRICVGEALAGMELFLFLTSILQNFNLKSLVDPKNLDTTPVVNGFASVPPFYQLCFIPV

| SMILES | activity change, negative = inhibition | Potency |
| --- | --- | --- |
| Cc1ccc(Cn2c(SCc3ccc(C(=O)N4CCCCCC4)cc3)nc3ccncc32)cc1 | -0.447% (inactive) |  |
| CCCNC(=O)C1CCC(Cn2c(=O)c3sccc3n(CC(=O)NCc3ccccc3)c2=O)CC1 (stereo not given) |  | 6.01 µM (active) |
| COc1cc(C(c2c(C)[nH][nH]c2=O)c2c(C)[nH][nH]c2=O)ccc1OC(=O)c1ccccc1F |  | 10.7 µM (active) |
| CC(C)c1ccc(NC(=O)CSC2=Nc3ccccc3C3=NC(CC(=O)NC4CCCCC4)C(=O)N23)cc1 (stereo not given) |  | 12 µM (active) |
| CCOc1ccc(-c2nonc2NC(=O)c2oc3c(C)c(C)ccc3c2C)cc1OCC |  | 0.379 µM (active) |
| COc1ccccc1C(=O)Oc1ccc(C(c2c(C)[nH][nH]c2=O)c2c(C)[nH][nH]c2=O)cc1 |  | 10.7 µM (active) |
| Nc1nc(NC2CC2)c2ncn([C@H]3C=C[C@@H](CO)C3)c2n1 | -13.9% (inactive) |  |
| COc1ccc(NC(=O)c2nc(SCc3ccc(F)cc3)ncc2Cl)cc1 |  | 3.38 µM (active) |
| CCc1ccc(OCCn2c(C3CC(=O)N(Cc4ccc(F)cc4)C3)nc3ccccc32)cc1 (stereo not given) | 13.2% (inactive) |  |
| COc1ccc(-c2cn3cccnc3n2)cc1NC(=O)COc1ccccc1 |  | 4.77 µM (active) |
| Cc1ccc([S+](=O)([O-])NC2CC(C)(C)CC(C)(C)C2)cc1 |  | 2.13 µM (active) |
| CC1(C#N)CCN(c2c(C(=O)N3CCC(C(=O)C4CC4)CC3)cnc3ccc(F)cc23)CC1 |  | 1.9 µM (active) |
| CCOC(=O)N1CCc2c(sc3c2c(=O)n(Cc2ccccc2)c(=O)n3CC(=O)Nc2cccc(C)c2)C1 |  | 4.25 µM (active) |
| CCOC(=O)N1CCc2c(sc3c2c(=O)n(Cc2ccccc2)c(=O)n3CC(=O)Nc2ccc(F)cc2)C1 |  | 2.39 µM (active) |
| CCOC(=O)C1=C(O)c2ccccc2S(=O)(=O)N1C | 22.1% (inactive) |  |
| CCc1ccc(CNC(=O)C2CCCN(c3nnc(C)c4c(C)n(-c5ccc(OC)cc5)nc34)C2)cc1 (stereo not given) |  | 1.69 µM (active) |
| COC(=O)c1c(SCC(=O)Nc2ccccc2C(F)(F)F)[nH]c2ccc(Cl)cc2c1=O |  | 1.9 µM (active) |
| Cc1ccc(Cn2c(SCC(=O)NCc3ccccc3)nc3ccsc3c2=O)cc1 |  | 6.74 µM (active) |
| O=C(CSc1nc(-c2ccc(F)cc2)[nH]c1-c1ccc(F)cc1)Nc1ccc2c(c1)OCO2 |  | 0.849 µM (active) |
| COc1ccc(-c2nc(SCC(=O)Nc3ccc4c(c3)OCO4)c(-c3ccccc3)[nH]2)cc1 |  | 1.2 µM (active) |

| SMILES | activity change, negative = inhibition | Potency |
| --- | --- | --- |
| CCOC(=O)c1ccc(Nc2nc3nonc3nc2Nc2cccc(C)c2C)cc1 | 25.5% (inactive) |  |
| COc1ccc(C(=O)Oc2ccc(C(c3c(C)[nH][nH]c3=O)c3c(C)[nH][nH]c3=O)cc2)cc1 |  | 10.7 µM (active) |
| COc1ccccc1NC(=O)CSc1oc(-c2cccs2)nc1S(=O)(=O)c1ccc(Br)cc1 |  | 0.425 µM (active) |
| CCc1ccc(-n2c(SCc3cccc(F)c3)nc3[nH]ncc3c2=O)cc1 |  | 12 µM (active) |
| CCCCCCCCCCCCCCCC(=O)OC[C@H](O)[C@H]1OC(=O)C(=O)C1O (stereo not given in full) |  | 26.8 µM (active) |
| CC(=O)Nc1ccc(C)cc1-c1nc2ccccc2n(CC(=O)Nc2cc(Cl)ccc2C)c1=O |  | 3.01 µM (active) |
| CNS(=O)(=O)c1ccc(Cc2c(-c3cccc(-c4ccccc4)c3)[nH]n(-c3nc(C(=O)O)cs3)c2=O)cc1 |  | 21.3 µM (active) |
| Cc1cccc2nc(-c3ccccn3)c(Nc3ccc(F)cc3)n12 |  | 1.2 µM (active) |
| OCC=Cc1ccccc1 |  | 19 µM (active) |
| CC(=O)c1ccc(NC(=O)C2CCN(c3nnc(C)c4c(C)n(-c5ccccc5)nc34)CC2)cc1 |  | 7.56 µM (active) |
| COc1ccc(CNC(=O)C2CCCN(c3nnc(C)c4c(C)n(-c5ccc(C)cc5)nc34)C2)cc1 (stereo not given) |  | 2.68 µM (active) |
| CCCOC(=O)c1cc(O)c(O)c(O)c1 | -0.634% (inactive) |  |
| COc1ccc(-n2nc3c(N4CCCC(C(=O)NCc5cccc(F)c5)C4)nnc(C)c3c2C)cc1 (stereo not given) |  | 8.49 µM (active) |
| COc1ccc(CCNc2nc(SCc3ccccc3F)nc3ccccc23)cc1OC |  | 0.849 µM (active) |
| COc1cccc(NC(=O)Cn2c(=O)n(CC(=O)NCc3ccc(C)cc3)c(=O)c3sccc32)c1 |  | 6.01 µM (active) |
| CC1(C#N)CCN(c2c(C(=O)N3CCN(C(=O)C4CC4)CC3)cnc3ccc(Cl)cc23)CC1 |  | 16.9 µM (active) |
| COc1ccc(NC(=O)CSc2nc(-c3cccs3)cc(C(F)(F)F)n2)cc1OC | -1.06% (inactive) |  |
| CCOC(=O)c1c(NC(=O)c2ccc(S(=O)(=O)N(C)C3CCCCC3)cc2)sc2c1CCN(C(C)C)C2 |  | 5.35 µM (active) |
| COc1ccc(Cn2c(CCC(=O)Nc3cc(C)cc(C)c3)nc3cccnc32)cc1 |  | 6.74 µM (active) |
| O=C(O)CN(CC(=O)O)Cc1cc2c(-c3ccccc3C(=O)O)c3cc(CN(CC(=O)O)CC(=O)O)c(=O)cc-3oc2cc1O | 9.11% (inactive) |  |
